Most compounds without a hit are left out; they make up all but 4.3% or so of the library.
HGIII-sPLA2 inh = Blocks human group III sPLA2 activity; AID 743126; inhibition, % at 12.2 µM; actives 0.56% (n = 370,000); Q9NZ20; QFRET BODIPY PC-A2 liposome hydrolysis, fluorescence;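 active = inhibition above mean plus 3 SD of compounds lying within the high and low control bounds, cut at about 19% in these data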;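 note: 0% = median of test compound wells and 100% = no enzyme DMSO wells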
Target sequence (Q9NZ20 whole entry, looked up): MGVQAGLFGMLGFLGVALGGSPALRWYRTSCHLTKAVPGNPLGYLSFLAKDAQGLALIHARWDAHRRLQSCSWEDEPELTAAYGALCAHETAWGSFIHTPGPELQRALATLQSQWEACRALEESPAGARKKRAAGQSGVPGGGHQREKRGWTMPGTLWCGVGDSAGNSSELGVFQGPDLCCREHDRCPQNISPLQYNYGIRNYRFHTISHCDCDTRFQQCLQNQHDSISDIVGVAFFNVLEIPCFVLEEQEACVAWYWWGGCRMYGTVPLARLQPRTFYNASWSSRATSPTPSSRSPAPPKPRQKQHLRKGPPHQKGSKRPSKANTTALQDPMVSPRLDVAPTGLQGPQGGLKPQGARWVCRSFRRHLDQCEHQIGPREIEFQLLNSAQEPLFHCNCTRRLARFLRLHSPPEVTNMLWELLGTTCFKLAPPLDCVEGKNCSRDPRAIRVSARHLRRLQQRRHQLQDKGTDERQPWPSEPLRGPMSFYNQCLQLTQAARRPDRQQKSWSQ
ADAM17 inh = ADAM17 inhibition, QFRET primary screen | P78536 | recombinant ADAM17, EDANS/DABCYL FRET peptide cleavage | inhibition, % at 6.95 µM | actives 0.83% (n = 370,000);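 active = inhibition above the mean of compounds lying between control limits plus 3 SD, set per campaign, cut at about 8.5% in these data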;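 note: 0% = DMSO-only wells as the low control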
FAS-TE inh = FAS thioesterase (human) inhibition | recombinant FAS-TE, OMFH fluorogenic substrate, fluorescence endpoint | actives 0.67% (n = 360,000) | AID 602261 | inhibition, % at 15 µM | P49327;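 active = compounds whose normalised, plate-corrected inhibition of enzyme fluorescence in the single-dose primary screen is 50% or more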;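 note: 0% = DMSO with enzyme and 100% = substrate without enzyme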
NR3A LBD binder = NR3A (human) ligand-binding domain modulation; NR3A LBD differential scanning fluorimetry, Tm shift; 0% = protein alone, 100% = glycine-bound protein; Tm shift relative to glycine control, % at 25 µM; actives 2.5% (n = 340,000); AID 1259313;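 active = melting temperature shift of at least 10% of the positive control shift, at one fixed dose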
ADAM10 inh = ADAM10 inhibition, QFRET primary screen; inhibition, % at 7 µM; recombinant ADAM10, EDANS/DABCYL FRET peptide cleavage, 3 h; actives 0.62% (n = 370,000); O14672; AID 720582;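 active = inhibition above a per-campaign cutoff equal to the mean of compounds falling between control-based bounds plus 3 SD, cut at about 20% in these data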;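 note: 0% = DMSO wells while the 100% control is not disclosed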
Active calls of the source: *; i = inactive; . = not tested or not shown.

SMILES	HGIII-sPLA2 inh	ADAM17 inh	FAS-TE inh	NR3A LBD binder	ADAM10 inh
CCOc1ccc2nc(SCC(=O)c3ccc(C)s3)sc2c1	-14.4	-3.1	28.2	-7.0	3.2
COC(=O)[C@]12C[C@H](CC(=O)NCc3cccs3)C(=O)N(Cc3ccc(Cl)cc3Cl)C1=C[C@H](COCc1ccccc1)O[C@@H]2C	-15.5	7.3	.	.	14.4
N#CCC(=O)Nc1ccc(C(=O)OCC(=O)Nc2ccc3ccccc3c2)cc1	-45.4	-1.1	6.5	29.6*	-10.8
CCOC(=O)c1c(-c2ccccc2)csc1NC(=O)CSc1ccccc1	-22.2	0.4	22.1	0.8	8.3
O=C(N/N=C/c1c[nH]c2ccc(Br)cc12)c1ccn(Cc2ccc(Cl)cc2Cl)n1	-3.0	-2.0	24.6	17.0*	-9.2
CCOC(=O)CSc1ccc(S(=O)(=O)N2CCCCC2)cc1[N+](=O)[O-]	16.1	-5.0	8.4	7.1	-2.8
O=C(Nc1ccc2snnc2c1)Nc1cccc2ccccc12	-24.8	-9.3	13.7	38.4*	-27.1
CC1CN=C(c2cccn2Cc2ccc(F)cc2Cl)O1 (configuration not stated)	4.5	-1.0	9.9	11.7*	6.7
CCOC(=O)c1c(-c2ccccc2)oc2ccc(O)cc12	-28.2	-7.1	21.9	-13.2	-11.8
CCC[C@H]1[C@@H](N(C)Cc2ccccc2)CC[C@@]23CCCN2C(=O)CCC[C@@H]13	-1.2	0.5	.	.	2.7
O=C1c2ccccc2NC(c2ccccc2)N1Cc1ccccc1 (configuration not stated)	-1.0	-299.7	9.7	-0.3	i
O=C(Nc1ccc(Cl)cc1)Nc1nnc(CSCc2ccc(Cl)cc2)s1	2.8	3.4	4.8	24.1*	0.7
CCSc1cc(N2CCCC2)nc(-c2ccc(F)cc2)n1	9.9	7.1	13.4	0.7	5.4
CC1CCN(S(=O)(=O)c2nnc(NC(=O)c3cccc(Cl)c3)s2)CC1	-2.8	-2.3	8.3	14.1*	-3.1
COc1cc(/C=N\NC(=O)c2sc(N)nc2C)cc(OC)c1OC	-0.7	-4.6	-4.7	16.6*	-7.6
CCCCOc1ccc(/C=N/NC(=O)c2csc(C)c2C)cc1	4.7	-0.9	29.3	28.1*	7.4
O=[N+]([O-])c1ccc(Nc2ccccc2F)nc1	-1.6	3.4	17.1	26.8*	8.6
Cc1ccc([C@@H]2[C@@H]3C(=O)N(c4ccccc4)C(=O)[C@@H]3[C@]3(Cc4ccccc4)C(=O)N(CC4CC4)CC(=O)N23)o1	3.9	-2.2	-8.3	18.0*	7.2
Cc1ccc(S[C@@H](CCN2CC[C@H](C)CCC2=O)c2ccccc2)cc1	1.0	-2.9	23.7	-0.6	-2.0
O=C(Nc1ccc(-c2nc3ccccc3o2)cc1)c1cccnc1	-1.9	1.1	1.7	24.7*	-0.1
COc1cccc(/C=N/Nc2snc(SC)c2C#N)c1O	-20.8	1.8	1.4	30.0*	-0.3
COCCn1cnc2c1c(=O)n(CC(=O)Nc1cc(C)on1)c(=O)n2Cc1ccccc1	6.2	-2.1	-3.3	10.9*	-4.7
CCCC/C=C1/[C@@H](CC)N(Cc2ccc(OC)cc2OC)C2=N[C@H](c3ccccc3)CC(=O)N21	12.6	-7.8	.	.	-4.5
O=C(N/N=C/c1c[nH]c2ccccc12)c1ccc2c(c1)OCCO2	-5.6	-2.0	-1.7	10.9*	0.9
CCOC(=O)[C@@]12CCCC3=C1N(CCC3)C(=O)[C@H]2CC(=O)NCC1CCCCC1	12.0	-3.5	.	.	-9.2
SMILES	HGIII-sPLA2 inh	ADAM17 inh	FAS-TE inh	NR3A LBD binder	ADAM10 inh
Cc1ccc(-n2c(Cl)c(Cl)nc(Cl)c2=O)cc1	.	.	78.3*	8.0	.
COc1ccccc1NS(=O)(=O)c1cc(NC(=O)C(C)(C)C)ccc1N1CCOCC1	-1.2	0.5	5.3	1.0	5.7
COc1cc(C(=O)N/N=C/c2cccc(Oc3ccccc3)c2)ccc1O	-7.5	3.6	4.9	11.2*	5.0
Nc1nc(Nc2ccccc2)nc2ccccc12	-1.9	-7.0	-8.7	-1.8	-7.4
CC(=O)Nc1ccc(Nc2nc(-c3ccccc3)nc3ccccc23)cc1	-11.9	-4.0	20.5	11.6*	-3.3
COc1ccc(C(C(=O)NC(C)(C)C)N(C[C@H]2CC[C@@H]([C@@H]3CC[C@H](CO)O3)O2)C(=O)c2ccccc2)cc1 (some centres not stated)	4.3	-0.9	-2.9	2.1	-10.8
Oc1ccc(C[C@H]2CNC(=S)N2CC2CCCN2C[C@H](Cc2ccc(O)cc2)N2C[C@H](Cc3ccc(O)cc3)N(CC3CCCCC3)C2=S)cc1 (some centres not stated)	-14.6	7.5	-68.3	18.5*	22.2*
COc1ccc(/C=N/NC(=O)c2ccn[nH]2)cc1COc1ccc(F)cc1	-6.2	4.4	-36.7	-8.2	8.7
COC(=O)[C@]12C[C@H](CC(=O)N3CCCCC3)C(=O)N(Cc3ccc4c(c3)OCO4)C1=C[C@H](C(C)C)O[C@@H]2C1CC1	10.7	1.5	.	.	8.6
CCOc1cc(/C=C/c2ccc3cccc([N+](=O)[O-])c3n2)ccc1OCC(=O)N(C)C	-16.1	-2.0	8.0	-8.2	2.1
Clc1ccc(C=Cc2ccccn2)cc1	-2.4	-2.5	5.0	3.3	-9.2
COCC1CN(CCc2ccc(F)cc2)S(=O)(=O)c2c(OCCN3C(=O)[C@@H]4[C@H](C3=O)[C@@H]3C=C[C@H]4C3)cccc2O1 (some centres not stated)	-7.4	-0.3	.	.	2.2
NS(=O)(=O)c1ccc(N/N=C/c2ccccc2C(=O)O)c([N+](=O)[O-])c1	3.4	2.1	-4.3	-0.6	3.7
O=C(Nc1ncc(S(=O)(=O)c2ccc([N+](=O)[O-])cc2)s1)c1ccc2ccccc2c1	-7.9	1.5	9.4	22.1*	-4.6
O=C(COC(=O)C1(c2ccc(F)cc2)CCCC1)NCc1ccc2c(c1)OCO2	-9.1	5.3	33.8	16.1*	14.4
Cc1ccc(C(=O)/C=C/Nc2cccc(O)c2)cc1	-23.3	-1.0	0.2	10.3*	-1.3
CCn1nc(C)c(C2C(C#N)=C(N)OC3=C2C(=O)CCC3)c1C (configuration not stated)	1.7	-5.1	-8.5	-2.6	-3.7
O=C(N/N=C/c1cc(Br)cc(Cl)c1O)c1ccc2c(c1)OCO2	18.9	-0.3	24.4	10.5*	-2.5
COc1ccc(/C=C2\SC(=S)N(CCC(=O)NCCc3ccc(O)cc3)C2=O)cc1	-8.6	-1.9	14.2	15.3*	-0.6
COc1ccc(-c2cc(C3CCN(C(=O)OC(C)(C)C)CC3)[nH]n2)cc1	-21.5	1.3	6.3	-0.9	10.3
O=c1c2ccccc2sn1-c1ccccc1	1.2	-3.5	-5.2	3.3	-10.2
COc1ccc(C(=O)CNc2ccc3ccccc3c2)cc1	2.4	-34.9	2.1	-0.8	-121.7
CC(C)CN1C(=O)C[C@@]2(C(=O)N(C)c3ccc(NS(=O)(=O)C4CC4)cc32)C1c1ccccc1 (some centres not stated)	-2.4	-1.6	.	.	-3.9

Screens: PubChem, several laboratories
